An excerpt weighted towards active compounds, which were near 10% of everything screened.
HEK293 tox: cytotoxic compounds in HEK 293 cells. HEK 293 viability, ATP luminescence (CellTiter-Glo), 48-72 h. 94,000 compounds, 6.6% hits. AID 1345083. Potency, µM (top dose mostly 115 µM), inactives show at the top dose activity change, negative = cytotoxicity, hits mostly inhibitors; further: nearly all actives have a fitted effect of over 60% in size
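CellTiter-Glo luminescence (cellular ATP) was read after 48 or 72 hr of compound exposure at 37 degree Celsius. Cells were HEK 293 plated at 250 cells/well.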
GPT2 inh: GPT2 alanine aminotransferase inhibition; Q8TD30; Recombinant GPT2, coupled pyruvate oxidase/HRP Amplex Red fluorescence; Potency, µM (series often up to 57.7 µM), inactives show at the top dose activity change, negative = inhibition, actives largely listed as inhibitors; 100,000 compounds, 0.25% hits; AID 1671188; further: nearly all actives have a fitted effect of over 60% in size
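GPT2 10ng/uL, a-KG 250uM, L-Ala 2mM, HEPES pH7.5 + 0.0001% Tween; 30 min RT. Then Amplex mix (PO/HRP/ThPP), 30 min RT dark, fluorescence. AOA 50uM used as positive control.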
hNpr1 antagonist: human Npr1 receptor antagonism. HEK293 hNpr1 GloSensor cGMP, ANP-stimulated luminescence. Potency, µM (top dose mostly 46.3 µM), for the others: at the highest dose activity change, negative = inhibition, hits mostly inhibitors. 76,000 compounds, 1.6% hits. AID 1347048; calls by dose curve; further: nearly all actives have a fitted effect of over 60% in size
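HEK293 cells stably expressing human Npr1 and cGMP GloSensor pGS-40F, loaded 2 h with 2% GloSensor reagent, given compound 30 min at room temperature. Luminescence read before and 20 min after 0.1 nM hNppA.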
Luciferase inh: blocks purified firefly luciferase enzyme activity. purified P. pyralis luciferase, luminescence, biochemical. Potency, µM (doses to about 115 µM), hits mostly inhibitors. 76,000 compounds, 2.5% hits. AID 1347043; further: nearly all actives have a fitted effect of over 65% in size
Target sequence (P08659 whole entry, looked up): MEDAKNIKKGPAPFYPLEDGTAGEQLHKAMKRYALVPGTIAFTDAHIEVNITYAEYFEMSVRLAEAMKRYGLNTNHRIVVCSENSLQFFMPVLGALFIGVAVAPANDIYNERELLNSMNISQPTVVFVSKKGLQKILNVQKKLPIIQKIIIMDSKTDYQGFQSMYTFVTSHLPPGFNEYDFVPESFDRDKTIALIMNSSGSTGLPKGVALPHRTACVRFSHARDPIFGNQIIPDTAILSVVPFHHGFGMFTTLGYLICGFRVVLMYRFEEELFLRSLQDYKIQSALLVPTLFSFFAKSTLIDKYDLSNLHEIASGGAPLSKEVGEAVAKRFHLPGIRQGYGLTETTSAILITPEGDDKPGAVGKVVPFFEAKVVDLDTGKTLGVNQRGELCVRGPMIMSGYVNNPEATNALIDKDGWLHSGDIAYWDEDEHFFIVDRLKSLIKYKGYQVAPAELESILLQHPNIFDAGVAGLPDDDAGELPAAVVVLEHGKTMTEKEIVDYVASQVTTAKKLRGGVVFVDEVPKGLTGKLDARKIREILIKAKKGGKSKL
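Inhibitors were tested against purified firefly luciferase in a biochemical, low-substrate format (both substrates at 10uM) and luminescence measured with a CCD imager.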
3T3 cytotox: NIH 3T3 cell cytotoxicity; NIH 3T3 viability, CellTiter-Glo ATP luminescence, 48-72 h; Potency, µM (doses to about 96.7 µM), for the others: at the top dose activity change, negative = cytotoxicity, most hits filed as inhibitors; 94,000 compounds, 4.3% hits; further: nearly all actives have a fitted effect of over 55% in size
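Viability of NIH 3T3 cells after 48 or 72 hr compound treatment at 37 °C was assessed by CellTiter-Glo, with luminescence imaged following a 10 min room-temperature step.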
Starred values were filed as active, the others as inactive; i = inactive; ? = inconclusive; nt = no result given; [ ] = dose if it differs, or a comment. Unless noted, the call rests on the fitted dose curve; in most records, active means well fitted curve in the direction sought with a large enough effect; inconclusive means small, poorly fitted or top-dose-only effect, or another doubt; inactive means no such curve, though single readings can be large; an effect the other way counts as inactive or inconclusive. On the % scale 0 is the no-effect control and ±100 the full control effect; potency means the concentration at half of the fitted maximal effect.

SMILES | HEK293 tox | GPT2 inh | hNpr1 antagonist | Luciferase inh | 3T3 cytotox
CC(C)CNC(=O)c1ccc2c(c1)NC(C)(CNc1ccccc1)CO2 (stereo not drawn) | ? | -6%[88.5 µM] | -22%[70.6 µM] | i | ?
O=C(c1ccc(Cl)cc1)N1CCN(c2nccc(Nc3ccccc3F)n2)CC1 | ? | 3% | nt | nt | ?
Cc1ccc(C(=O)N2CCCC(C(=O)N3CCC(N4CCOCC4=O)CC3)C2)cc1 (stereo not drawn) | -5% | 2% | nt | nt | -13%
CC(C)c1nc2c(c(-c3ccc(O)cc3)n1)CCN(Cc1cccc3ccccc13)CC2 | 25µM* | i | ? | i | ?
CCOCCCNC(=O)C1CCCN1Cc1ccc(-c2cncnc2)cc1 (stereo not drawn) | i | -4% | nt | nt | -4%
COc1cccc(-c2cccc(CN3CCCC3C(=O)NCc3ccc(Cl)cc3)c2)c1 (stereo not drawn) | 40µM* | nt | nt | nt | 40µM*
CCCOc1ccccc1C(C)Nc1nc(-c2cccnc2)nc2c1CNC2 (stereo not drawn) | 79µM* | -5% | -29% | i | ?
Cn1nccc1CN1CCC2(COc3ccccc3C(=O)N2)C1 (stereo not drawn) | 89µM* | i | 7%[70.6 µM] | i | ?
COc1cccc(-c2cn3cc(C(=O)NCCCc4ccccc4)nc3s2)c1 | ? | -49% | nt | nt | 35µM*
Cc1ccc(Nc2ccnc(N3CCCC(C(=O)N4CCN(Cc5ccccc5)CC4)C3)n2)cc1 (stereo not drawn) | 13µM* | i | nt | nt | 40µM*
COc1ccc(-c2nc(-c3ccccc3)nc3c2CN(C(=O)c2cccc(OC)c2)CC3)cc1 | ? | i | -3% | i | ?
Cc1noc(C)c1CN1CCC(NC(=O)C2CCC2)CC1 | -1% | -11% | 6% | i | -6%
COc1cccc(-c2ccnc(-c3nnc(C)n3CCN3CCOCC3)c2)c1 | ? | ? | -1%[70.6 µM] | i | -19%[138 µM]
Cc1noc(C)c1CCC(=O)N1CCn2nc(Cc3ccccc3)cc2C1 | ? | -1% | 3% | i | ?
COc1ccc(OC)c(CN2CCCn3nc(C)c(-c4ccnn4C(C)C)c32)c1 | ? | 2%[88.5 µM] | -18%[70.6 µM] | i | -18%[138 µM]
Cc1c(C(C)NC(=O)C(=O)c2ccco2)cnn1-c1cccc2ccccc12 (stereo not drawn) | 45µM* | 3% | -8% | i | ?
COc1ccc(Nc2cnc3ccc(-c4ccc(OC)c(OC)c4)nn23)cc1OC | 89µM* | i | -4%[70.6 µM] | ? | 20µM*
CNC(=O)c1cc(C2CC2)nc2c1c(C1CCN(C(=O)c3cccnc3)C1)nn2C (stereo not drawn) | -2% | nt | nt | nt | -19%
CC1=C[C@@H](CNC(=O)COc2ccccc2)[C@H](C(C)C)C[C@H]1CC(=O)NCCN1CCOCC1 | -18% | 1% | -2% | i | -20%
CS(=O)(=O)N1CCc2ccc(C(=O)Nc3ccc(Cl)c(C(F)(F)F)c3)cc21 | 20µM* | -4% | ? | 18µM* | -36%
CC1=C[C@@H](CN2CCC(O)CC2)[C@H](C(C)C)C[C@H]1Cc1nnc(-c2ccc(N(C)C)cc2)o1 | ? | 1% | 5% | i | 40µM*
O=C(C1CCOC1)N1CC(Oc2ccc(-c3nc(-c4ccccc4)no3)cc2)C1 (stereo not drawn) | ? | 4% | 3.2µM* | 14µM* | ?
CN(C)c1ncc2c(n1)C(C)(C(=O)NCc1cccc(F)c1)CCC2 (stereo not drawn) | ? | -3%[88.5 µM] | -2%[70.6 µM] | i | ?
CN(C)c1ncc2c(n1)C(C)(C(=O)Nc1ccncc1)CCC2 (stereo not drawn) | ? | -6%[88.5 µM] | -2%[70.6 µM] | i | 10µM*
COc1cccc(-c2cccc(C(=O)N3CCCC3C(=O)NCc3cccs3)c2)c1 (stereo not drawn) | ? | i | nt | nt | -32%
SMILES | HEK293 tox | GPT2 inh | hNpr1 antagonist | Luciferase inh | 3T3 cytotox
CN(C)CCNC(=O)C(C)(C)Oc1nn(CCOc2ccccc2)c2ccccc12 | 89µM* | -13%[88.5 µM] | -15%[70.6 µM] | i | 25µM*
Cn1ccc(C(=O)N2CCC3(CC2)OC(=O)N(Cc2ccccc2F)C3(C)c2ccccc2)n1 (stereo not drawn) | -11% | -7% | -1% | i | ?
Cc1noc(C)c1-c1cc2cc(C(C)C)oc2c(N(C)CCN(C)C)n1 | 35µM* | ? | -2%[70.6 µM] | i | 25µM*
CCOCCNC(=O)C1CCCN1c1nccc(Nc2ccccc2F)n1 (stereo not drawn) | -12% | i | nt | nt | -10%
CN(C)Cc1cccc(-c2cc3c(ccn3Cc3cccnc3)c(C3=CCOCC3)n2)c1 | 35µM* | i | 0%[70.6 µM] | i | ?
OCc1ccc(CN2C[C@H](O)C[C@H]2c2nc(-c3ccc(F)cc3)no2)o1 | 1%[172 µM] | i | 5%[70.6 µM] | 45µM* | i
CC(=O)Nc1ccc(S(=O)(=O)N[C@H]2C[C@@H](c3nc(-c4ccc(F)cc4)no3)N(C)C2)cc1 | ? | 4% | ? | i | -28%
CC1=C[C@@H](CN2CCN(c3cnccn3)CC2)[C@H](C(C)C)C[C@H]1Cc1nnc(-c2cccnc2)o1 | 35µM* | ? | ? | i | ?
Cc1cc2nc(CO[C@H]3CN(Cc4ccc(S(C)(=O)=O)cc4)C[C@H]3F)[nH]c2cc1C | ? | -4%[88.5 µM] | -19%[70.6 µM] | 56µM* | -21%[174 µM]
CNC(=O)c1cc(C2CC2)nc2c1c(C1CCCN(C(=O)Cc3ccc(OC)cc3)C1)nn2C (stereo not drawn) | -18% | nt | nt | nt | -12%
CCOC(=O)[C@@H]1CN(C(=O)c2ccc(F)cc2)[C@H]2c3ccccc3O[C@@H]12 | -24% | nt | nt | nt | ?
COc1ccc(CNC(=O)[C@@H]2Cc3nc[nH]c3CN2Cc2ccc(C(=O)O)cc2)cc1 | -6%[172 µM] | -4%[88.5 µM] | 4%[70.6 µM] | i | -11%[174 µM]
O=C(Cc1ccc(N(Cc2cccc(F)c2)C(=O)c2ccco2)cc1)NCc1ccco1 | 89µM* | -4% | 0% | i | ?
COc1ccc(N2Cc3c(ncnc3N3CCC(Cc4ccccc4)CC3)N(C)CC2=O)cc1 | ? | ? | -6% | i | ?
CCOc1ncccc1C(=O)N1CCc2onc(-c3ccccc3F)c2C1 | ? | 4% | -19% | i | ?
O=C1CO[C@H]2CCN(Cc3ccccc3Cl)CC[C@@H]2N1c1ccccc1 | 79µM* | -16%[88.5 µM] | -26%[70.6 µM] | i | ?
O=C1CCN(S(=O)(=O)c2ccccc2)CCCN(Cc2cccc3[nH]ccc23)CCN1 | ? | i | 0% | i | -19%
COc1ccc(-c2ccc3nc(-c4ccccc4)oc3c2)c(OC)c1OC | 45µM* | -19% | 3% | i | ?
CC(=O)N1CCC(NC[C@@H]2C=C(C)[C@H](Cc3nc4ccccc4[nH]3)C[C@H]2C(C)C)CC1 | 89µM* | i | -18%[70.6 µM] | i | 112µM*
